An excerpt weighted towards active compounds, which were near 4.2% of everything screened.
SMARCA2 activ = SMARCA2 function activation, primary screen; MG213 cells, MMTV-luciferase reporter, dexamethasone, overnight; activation, % at 9.1 µM; AID 652017; 370,000 compounds, 1% hits; in the data active means activation above about 7.8%;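 further: 0% = vehicle wells and 100% = reference activator wells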
DAX1 StAR inh = inhibitors of DAX1 repression of SF-1 activated StAR promoter; HEK293T StAR-luciferase reporter, SF-1/DAX-1 repression relief; inhibition, % at 6.8 µM; 370,000 compounds, 1.1% hits;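 active means inhibition above the mean over all tested compounds plus 3 SD, cut at about 3.6% in these data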;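 further: 0% = DAX-1 cells with DMSO and 100% = cells lacking DAX-1 with DMSO; higher inhibition means more luminescence from relief of DAX-1 repression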
ssDAF-12 act = S. stercoralis DAF-12 activation, primary screen. 370,000 compounds, 1% hits. HEK293 ssDAF-12/GRIP1 lit1-tk-luc reporter, luminescence; % of 3 µM dafachronic acid response. activation, % at 6.8 µM;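 active means activation above the mean over all tested compounds plus 3 SD, cut at about 0.9% in these data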;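 further: 0% = DMSO-only wells and 100% = 3 µM delta7-dafachronic acid wells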
hgDAF-12 ag = hgDAF-12 agonism, primary luciferase screen; activation, % at 6.8 µM; 370,000 compounds, 1.8% hits; HEK293 GAL4-hgDAF12 UAS-luciferase reporter, agonist luminescence; normalized to butyrate control;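 active means activation above a cutoff set at the mean of all screened compounds plus 3 SD, cut at about 10% in these data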;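 further: 0% = DMSO wells and 100% = sodium butyrate wells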
hcDAF-12 act = activators of H. contortus DAF-12 nuclear receptor. 370,000 compounds, 1.4% hits. activation, % at 6.8 µM. HEK293 hcDAF-12 lit1-tk-luc reporter, luminescence; 0% DMSO, 100% Δ7-dafachronic acid;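 active means activation above the mean of all tested compounds plus 3 SD, cut at about 5.5% in these data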;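 further: 100% = response to 3 µM Δ7-dafachronic acid high control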
Starred values were filed as active, the others as inactive; . = no result given.

SMILES	SMARCA2 activ	DAX1 StAR inh	ssDAF-12 act	hgDAF-12 ag	hcDAF-12 act
C/C=C/c1ccc([C@@H]2[C@H](CO)N(S(C)(=O)=O)[C@H]2CN(C)C(=O)CC)cc1	-5	0	-1	6	-2
COc1ccccc1-n1cc(-c2ccc(Cl)cc2)[nH]c1=O	1	0	-1	-1	6.4*
O=C1NC[C@H](CCCCN2CCN(CC3CCCCC3)C(=O)C2=O)N(Cc2ccccc2)C1=O	-3	-1	-1	0	-2
O=C(Nc1ccc(Cl)cc1)c1ccc2snnc2c1	3	0	-1	11*	6.2*
COc1cc2c(cc1NC(=O)CSc1ccc(Cl)cc1)oc1ccccc12	-4	-1	-1	-1	2
O=C(NCC(O)c1ccccc1)c1cccs1 (stereo not drawn)	4	1	0	12*	2
S=C(NCc1ccco1)Nc1ccc(Cl)cc1Cl	0	0	-1	6	0
Cc1ccc2nc(=O)c(NNc3ccccc3)cnc2c1	2	1	1.0*	6	0
Cc1cc(C)cc(-c2nc(-c3ccncc3)no2)c1	-3	1	-1	3	3
CCCc1cc(C(=O)NCc2cccs2)no1	2	2	2.0*	8	4
CCOc1ccc(-n2c(SCC(=O)Nc3cc4oc5ccccc5c4cc3OC)nnc2-c2cccc(Cl)c2)cc1	-3	-2	1	4	0
C/C(=N\Nc1ncc(Cl)cc1Cl)c1ccc2c(c1)OCO2	4	0	0	3	3
C=CCN1[C@H](CO)[C@H](c2ccc(C#CC3(O)CCCC3)cc2)[C@@H]1C#N	-4	-1	-1	0	-3
O=S1(=O)c2ccc(N3CCN(Cc4ccccc4F)CC3)cc2Oc2ccccc2CN1Cc1cn(Cc2ccc(F)cc2)nn1	1	-1	-2	0	-4
N/C(=N\OC(=O)c1cccc(Br)c1)c1ccccc1	4	2	1.3*	10	6.1*
CNc1cccc(-c2ccc(C(C)=O)s2)n1	3	4.0*	-1	10	0
O=C(CSc1ccccc1F)Nc1ccc(N2CCOCC2)cc1	2	-3	-1	12*	1
Cc1cc(C)nc(SC2CCCCC2O)n1 (stereo not drawn)	0	1	-1	4	5.8*
Cc1ccccc1C(=O)Nc1ccnn1C1CCN(Cc2c(C)n(C)c3ccccc23)CC1	-1	0	-1	0	6.1*
COC(=O)C1CN(Cc2cn(Cc3ccccc3)nn2)CCS(=O)(=O)N1Cc1ccc(C)cc1 (stereo not drawn)	-4	-1	-2	0	-2
COc1ccc(CCn2nc(C)c([N+](=O)[O-])c2C)cc1	3	4.2*	-1	9	2
Cc1cc(N2CCNC[C@H]2C)ccc1N1CCN(Cc2ccccc2)[C@@H](C)C1	-2	-1	0	1	-1
O=C(CSc1nc2ccccc2nc1N1CCCCC1)N1CCN(C(c2ccccc2)c2ccc(Cl)cc2)CC1 (stereo not drawn)	0	0	-1	-2	-1
O=C1c2ccccc2-c2n[nH]c3cccc1c23	1	-1	-1	3	0
N#C/C(=C/c1ccc(Br)s1)C(=O)NCCc1c[nH]c2ccccc12	0	0	0	-2	6.0*
SMILES	SMARCA2 activ	DAX1 StAR inh	ssDAF-12 act	hgDAF-12 ag	hcDAF-12 act
Cc1cc(COc2ccccc2OCc2cc(C)no2)on1	-3	1	-1	0	-1
Cc1nc(NC(=O)c2cnccn2)ccc1Br	4	1	0	11*	3
Cc1cc(NC(=S)NC(=O)/C=C/c2ccc(S(=O)(=O)N3CCOCC3)cc2)ccc1Br	-3	0	3.9*	-2	1
CC(C)c1ccc(OCc2ccc(C(=O)N3CCCC3)o2)cc1	2	0	-1	1	-1
COc1cccc(C(C(=O)NC2CCCC2)N2CCN(c3cc(C)ccc3C)CC2)c1OC (stereo not drawn)	-5	1	-1	-2	0
COCCCNC(=O)c1cc2c(-c3cccc(OC)c3)nn(C)c2s1	1	-1	-1	-1	-2
CC(=O)c1ccc(-c2ccc(C(=O)N3CCCc4ccccc43)o2)cc1	0	1	1.8*	5	-1
COc1ccccc1CC(=O)Nc1cc2oc3ccccc3c2cc1OC	2	0	-1	-1	-2
COCCn1c(SCC(=O)Nc2ccc(C)cc2C)nc2c(oc3ccccc32)c1=O	-4	-1	0.9*	-1	0
CCOC(=O)c1cccc(NC(=O)c2ccc(N(C)C)cc2)c1	4	2	-1	11*	1
O=C(CSc1nc2ccccc2c(=O)n1NC(=O)c1ccccc1)c1ccccc1	7	3	1.2*	12*	4
O=C(NCC(c1ccccc1)c1ccccc1)[C@H](Cc1ccccc1)NC1(C(=O)NC2CCCCC2)CCCCCC1	.	.	-2	-1	-3
O=C(NCCCc1ccccc1)[C@H](Cc1c[nH]c2ccccc12)NC1(C(=O)NCCc2c[nH]c3ccccc23)CCC1	.	.	-1	1	3
O=C(NC(=S)Nc1cccc(NC(=S)NC(=O)c2ccccc2)c1)c1ccccc1	0	-1	0	4	5
COc1cccc(NC(=O)CSc2nc3c([nH]c4ccccc43)c(=O)n2C)c1	1	0	0	5	6.4*
Cc1ccc(S(=O)(=O)Nc2ccncc2)c(C)c1N(C)S(=O)(=O)c1ccc(F)cc1	-2	0	-1	-1	5.7*
O=C(/C=C/c1cccs1)NNC(=O)c1ccccc1	0	2	0	7	6.0*
CN(C)CCSc1nnc2[nH]c3ccccc3c2n1	3	1	1.1*	3	3
CCCc1ccc2oc(C(=O)NCCCN3CCOCC3)c(C)c2c1	2	4	0	6	-1
COCCNC(=O)Cn1nc(-c2ccc(Cl)cc2)c2ccccc2c1=O	-3	2	11*	-2	2
C/C(=N\Nc1ccc([N+](=O)[O-])cc1)c1cc2ccccc2o1	7	0	-1	4	6.4*

Bioassay records deposited in PubChem by The Scripps Research Institute Molecular Screening Center.
